Eight molecules from PubChem BioAssay (NCATS) can be followed below.

Experiment [1] concerns Es-2. Briefly: Primary qHTS to identify gynecologic anti-cancer compounds using libraries of approved drugs and bioactive compounds (AID 1345084). Further: on the % scale 0 is the no-effect control and ±100 the full control effect; nearly all actives have a fitted effect of over 55% in size. As to conditions: Gynecologic cancer cell panel viability, ATPlite luminescence, 48 h; series mostly up to 57.5 µM. In short, it runs like this:
(§1)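 Measured: luminescence after ATPlite addition (15 min, RT). Exposure: 48 h, 37 C, 5% CO2.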

For experiment [2], the system named is HeLa. Described as above. Conditions: Gynecologic cancer cell panel viability, ATPlite luminescence, 48 h; series mostly up to 57.5 µM. In short, it runs like this: as §1
(In ATP-based viability assays light output follows the ATP content of the culture.)

Experiment [3] concerns Hek293T. Described as above. Conditions: Gynecologic cancer cell panel viability, ATPlite luminescence, 48 h, control line for the selectivity index; series mostly up to 57.5 µM. In outline:
as §1

The test system of experiment [4] is JEG-3. The experiment is described as above. As to conditions: Gynecologic cancer cell panel viability, ATPlite luminescence, 48 h; series mostly up to 57.5 µM. In outline: as §1
The subject of experiment [5] is OV90. The experiment is described as above. As to conditions: Gynecologic cancer cell panel viability, ATPlite luminescence, 48 h; series mostly up to 57.5 µM. In short, it runs like this:
as §1

The test system of experiment [6] is PA-1. Described as above. As to conditions: Gynecologic cancer cell panel viability, ATPlite luminescence, 48 h; series mostly up to 57.5 µM. In short, it runs like this:
as §1

For experiment [7], the system named is SKOV3. The description is as above. Conditions: Gynecologic cancer cell panel viability, ATPlite luminescence, 48 h; series mostly up to 57.5 µM. In short, it runs like this:
as §1

Experiment [8] deals with Tov-21-G. Described as above. As to conditions: Gynecologic cancer cell panel viability, ATPlite luminescence, 48 h; series mostly up to 57.5 µM. In short, it runs like this: as §1
Experiment [9] relates to Tov112D. Described as above. As to conditions: Gynecologic cancer cell panel viability, ATPlite luminescence, 48 h; series mostly up to 57.5 µM. In short, it runs like this:
as §1

The nature of experiment [10]: Drug repurposing screens with cells derived from glioblastoma tumor samples (AID 1345199). Further: nearly all actives have a fitted effect of over 40% in size. Further: potency means the concentration at half of the fitted maximal effect. On activity, negative = cell killing: on the % scale 0 is the no-effect control and ±100 the full control effect. Conditions: GBM patient neurospheres viability, ATP luminescence, 48 h. In outline: (§2)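 Four patient lines of CD133+ GBM neurospheres were screened at several concentrations; hits were retested in those lines plus three slower-growing GBM lines, using 48-hour treatment and ATP-based viability.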

A short description of experiment [11]: qHTS assay for small molecule activators of the human pregnane X receptor (PXR) signaling pathway (AID 720659; call rule not given here; further: 0% is about no effect).
The subject of experiment [12] is astro. In words: Drug repurposing screens with cells derived from glioblastoma tumor samples (AID 1345199). Further: nearly all actives have a fitted effect of over 40% in size. Further: potency means the concentration at half of the fitted maximal effect. On activity, negative = cell killing: on the % scale 0 is the no-effect control and ±100 the full control effect. Conditions: viability, ATP luminescence, 48 h; series mostly up to 45.9 µM. In outline: as §2
In experiment [13] the target is Nuclear receptor subfamily 1 group I member 2 (Rattus norvegicus) (UniProt Q9R1A7). In words: qHTS assay for small molecule activators of the rat pregnane X receptor (rPXR) signaling pathway (AID 651751; call rule not given here; further: 0% is about no effect). As to conditions: rPXR reporter cells, luciferase (One-Glo), 24 h. (In qHTS, concentration-response curves come from the screen itself.)
Sequence of Nuclear receptor subfamily 1 group I member 2 (Rattus norvegicus) (Q9R1A7 whole entry, looked up): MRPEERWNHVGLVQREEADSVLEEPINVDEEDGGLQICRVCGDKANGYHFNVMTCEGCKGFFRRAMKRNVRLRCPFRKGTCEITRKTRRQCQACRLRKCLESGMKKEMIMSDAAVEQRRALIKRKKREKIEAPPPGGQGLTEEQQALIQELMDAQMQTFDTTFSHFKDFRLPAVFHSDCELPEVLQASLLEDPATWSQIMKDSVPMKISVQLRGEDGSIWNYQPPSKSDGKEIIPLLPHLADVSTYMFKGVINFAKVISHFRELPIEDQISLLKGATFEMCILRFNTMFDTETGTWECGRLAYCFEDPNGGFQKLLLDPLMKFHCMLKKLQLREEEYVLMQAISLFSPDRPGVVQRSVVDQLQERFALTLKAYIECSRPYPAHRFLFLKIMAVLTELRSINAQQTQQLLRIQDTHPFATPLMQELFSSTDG
[14] abbreviates: at 45.9 µM (top of the series), tumour line B.
The mark [15] stands for this setting: at 45.9 µM (top of the series), tumour line D.
Where [16] appears, read: at 46 µM (top of the series), tumour line A.

Several values for one entry are separate records, joined by “and”; a condition that tells them apart may be missing. Equal values may be shown once. A number with no mark means an inactive call. Results filed as inconclusive are left out. A structure can be active in one record and inactive in another. Activity calls are given as the source filed them. Unless noted, the call rests on the fitted dose curve; in most records, active means well fitted curve in the direction sought with a large enough effect; inconclusive means small, poorly fitted or top-dose-only effect, or another doubt; inactive means no such curve, though single readings can be large; an effect the other way counts as inactive or inconclusive.

Consider `N[C@@H](Cc1ccc(Oc2cc(I)c(O)c(I)c2)c(I)c1)C(=O)O`, for which the Potency result in experiment [1], in experiment [2], in experiment [3], in experiment [4], in experiment [5] and in experiment [6] was “inactive” throughout. The Potency entry in experiment [7], in experiment [8] and in [9] was “inactive” each time. Also, the activity, negative = cell killing is -6.2% in [10] (setting [14]), -17.5% in experiment [10] (setting [15]) and -27.6% in experiment [10] (setting [16]).

Regarding `Oc1cccc2cccnc12`, the Potency result in experiment [1], in [2], in experiment [3], in experiment [4], in experiment [5] and in [6] was “inactive” throughout. In addition, the Potency entry in experiment [7], in [8] and in experiment [9] was “inactive” in each case. Besides, the activity, negative = cell killing is -22.3% in [10] (setting [14]) and -9.58% in experiment [10] (setting [15]). In addition, the molecule was classed as inactive in experiment [11].

Consider `CC1NCCOC1c1ccccc1` (stereo not given), for which the Potency result in [1], in experiment [2], in experiment [3], in experiment [5], in experiment [6] and in experiment [7] was “inactive” in each case. Also, the Potency entry in experiment [8], in [9] and in experiment [12] was “inactive” each time. For the same molecule, the activity, negative = cell killing was -0.55% in experiment [10] (setting [14]), 7.64% in experiment [10] (setting [15]) and -23.4% in [10] (setting [16]).

Consider `O=C(NC(O)C(Cl)(Cl)Cl)NC(O)C(Cl)(Cl)Cl` (stereo not given), for which the Potency result in experiment [1], in experiment [2], in [3], in [5], in experiment [6] and in [7] was “inactive” in each case. For the same molecule, the Potency result in experiment [8], in experiment [9] and in experiment [12] was “inactive” each time. Besides, the values for the activity, negative = cell killing in [10] (setting [14]), in [10] (setting [15]) and in [10] (setting [16]) were -10.4%, 2.45% and -14.7%, respectively.

With `O=P1(NCCCl)OCCCN1CCCl` (stereo not given), the Potency result in experiment [1], in [2], in experiment [3], in experiment [5], in experiment [6] and in [7] was “inactive” throughout. Besides, the Potency result in [8], in [9] and in experiment [12] was “inactive” throughout. Moreover, the activity, negative = cell killing in experiment [10] (at 21.2 µM (top of the series), tumour line B) was -10.6%; in experiment [10] (at 21.2 µM (top of the series), tumour line D) it was -4.8%; in [10] (at 21.3 µM (top of the series), tumour line A), -27.9%.

In the case of `CC(C)(N)Cc1ccc(Cl)cc1`, the Potency entry in experiment [1], in [2], in [3], in [5], in experiment [6] and in [7] was “inactive” throughout. The Potency entry in experiment [8] and in [9] was “inactive” each time. Also, the figures for the activity, negative = cell killing in [10] (setting [14]) and in experiment [10] (setting [15]) were -10.8% and -8.85%, respectively.

Take `c1ccc2c(c1)Nc1ccccc1S2`: the Potency result in [1], in experiment [2], in [3], in experiment [5], in [6] and in experiment [7] was “inactive” in each case. In addition, the Potency entry in [8] and in [9] was “inactive” each time. For the same molecule, the activity, negative = cell killing in experiment [10] (setting [14]) is -14.1%; in experiment [10] (setting [15]), -9.6%; in [10] (at 91.6 µM (top of the series), tumour line B), -11.1%; in [10] (at 91.6 µM (top of the series), tumour line D) it was -20.1%. Moreover, the Potency in experiment [10] (tumour line A) is 31.6 µM (active). The max response in experiment [13] was 0.0251% and 2.69%.

On to `O=c1[nH]c2ccccc2n1C1CCN(CCCC(c2ccc(F)cc2)c2ccc(F)cc2)CC1`, for which the Potency entry in [1], in experiment [2], in experiment [3], in experiment [4], in experiment [6] and in experiment [8] was “inactive” throughout. Besides, the Potency result in [9] is “inactive”. Also, the Potency in [10] (tumour line A) is 2.82 µM (active); in experiment [10] (tumour line B), 8.91 µM (active); in experiment [10] (tumour line D) it was 5.62 µM (active). For the same molecule, the result in experiment [11] was inactive.
